nsP2pro primary – inhibitors of chikungunya virus nsP2 protease | 31,000 tested, 1.1% active | Q8JUX6 | AID 1964107 | FRET peptide cleavage, nsP2pro, fluorescence 1 h | Potency, µM (highest dose often 24.9 µM), most hits filed as inhibitors; further: nearly all actives have a fitted effect of over 60% in size
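Enzyme 150 nM, substrate 2.5 uM (both final); Tris-HCl 10 mM pH 8.0 + 0.01% Tween 20; cpd up to 25 uM, 7 pts; 15 min preinc., 1 h RT; fluorescence ex 525/em 598.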
nsP2 cell sec – inhibits CHIKV nsP2 protease in cells. shares compounds with nsP2pro primary. cell-based CHIKV nsP2 protease reporter assay. Potency, µM (top dose mostly 51.1 µM), most hits filed as inhibitors. 450 tested, 10% active. AID 1964100; further: nearly all actives have a fitted effect of over 70% in size
Target sequence (Q8JUX6 220-798 limits assumed): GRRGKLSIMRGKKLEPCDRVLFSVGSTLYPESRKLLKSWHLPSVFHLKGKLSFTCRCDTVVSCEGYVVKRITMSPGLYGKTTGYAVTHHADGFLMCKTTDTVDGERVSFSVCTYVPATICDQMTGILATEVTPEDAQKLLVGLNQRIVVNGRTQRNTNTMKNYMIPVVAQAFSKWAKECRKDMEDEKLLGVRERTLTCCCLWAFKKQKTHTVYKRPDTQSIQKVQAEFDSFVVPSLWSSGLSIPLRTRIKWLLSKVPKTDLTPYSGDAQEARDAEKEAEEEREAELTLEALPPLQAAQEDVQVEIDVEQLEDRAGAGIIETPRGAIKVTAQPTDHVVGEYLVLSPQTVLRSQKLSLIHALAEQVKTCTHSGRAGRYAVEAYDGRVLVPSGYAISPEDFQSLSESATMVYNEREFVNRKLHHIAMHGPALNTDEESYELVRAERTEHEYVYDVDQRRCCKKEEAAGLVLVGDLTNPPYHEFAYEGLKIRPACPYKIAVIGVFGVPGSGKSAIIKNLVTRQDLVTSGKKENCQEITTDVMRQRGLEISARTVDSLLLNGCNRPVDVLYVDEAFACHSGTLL
NSP2 full ctr – selectivity test for CHIKV nsP2 protease inhibitors: full-length NSP2 | shares compounds with nsP2pro primary | Full-length CHIKV NSP2 protease enzymatic counterscreen | Potency, µM (series often up to 50.7 µM), actives largely listed as inhibitors | 410 tested, 39% active | AID 1964101; further: nearly all actives have a fitted effect of over 65% in size
Furin counter – human furin inhibition, counterscreen for nsP2pro inhibitors; shares compounds with nsP2pro primary; Recombinant human furin enzymatic counterscreen, fluorogenic substrate; Potency, µM (highest dose often 50.6 µM), hits mostly inhibitors; 410 tested, 6% active; AID 1964102
nsP2 NS23 pep – selectivity test for CHIKV nsP2 protease inhibitors: endogenous NS2/3 peptide; shares compounds with nsP2pro primary; Purified CHIKV nsP2 protease, endogenous NS2/3 peptide cleavage; Potency, µM (doses to about 51 µM), actives largely listed as inhibitors; 410 tested, 34% active; further: nearly all actives have a fitted effect of over 55% in size
Papain counter – selectivity counter-screen for CHIKV nsP2 protease inhibitors: papain | shares compounds with nsP2pro primary | purified papain protease activity, enzymatic inhibition | Potency, µM (highest dose often 51 µM), hits mostly inhibitors | 410 tested, 5% active
nsP2pro confirm – confirmation of CHIKV nsP2 protease inhibitors | shares compounds with nsP2pro primary | CHIKV nsP2 protease enzymatic activity, qHTS | Potency, µM (top dose mostly 25.5 µM), most hits filed as inhibitors | 410 tested, 43% active; further: nearly all actives have a fitted effect of over 75% in size
HCV NS3 4A cs – inhibits HCV NS3/4A protease in an nsP2pro selectivity counterscreen | shares compounds with nsP2pro primary | HCV NS3/4A protease biochemical counterscreen | Potency, µM (doses to about 50.9 µM), most hits filed as inhibitors | 410 tested, 20% active; further: nearly all actives have a fitted effect of over 55% in size
Each line names hits and unclear results; the compound was inactive in the other large screens (follow-up assays come after a bar, where shown). Only a selection was taken, and hits are over-represented in it overall. The call rests on the fitted dose curve.

COc1cccc(C(=O)N2CCC3(CC2)CCN(CCc2ccccc2)c2ccccc2O3)c1	none
CNc1ncc(-c2ccc3c(=O)c(C(=O)O)cn(C4CC4)c3c2C)cc1C	none
CC(=O)c1cccc(NC(=O)OC[C@H]2C[C@@H]3CCN2C[C@@H]3c2cc(C3CCCC3)nc(C)n2)c1	none
O=C(c1nc(-c2cc(Cl)cc(Cl)c2)c2ccccn12)N1CCCC1	none
O=C1COc2ccc(-c3cccc(O)c3)nc2CN1Cc1ccc(C(F)(F)F)cc1	none
Cn1c(=O)cc(N2CCC[C@@H](N)C2)n(Cc2ccccc2C#N)c1=O	none
C=C(NC(=O)C(=C)NC(=O)c1csc(C2=N[C@H]3c4csc(n4)[C@H]4NC(=O)c5csc(n5)[C@H]([C@@](C)(O)[C@@H](C)O)NC(=O)[C@H]5CSC(=N5)C(=CC)NC(=O)[C@H]([C@@H](C)O)NC(=O)c5csc(n5)[C@]3(CC2)NC(=O)[C@H](C)NC(=O)C(=C)NC(=O)[C@H](C)NC(=O)[C@H](C(C)CC)N[C@@H]2C=Cc3c([C@H](C)O)cc(nc3[C@H]2O)C(=O)O[C@@H]4C)n1)C(N)=O (stereo not given in full)	none
COC(=O)CC(O)C1OC(c2ccccc2)C(O)C1O (stereo not given)	none
CN1CC(=O)N(C2CCCNCC2)Cc2c1ncnc2N1CCCC1CO (stereo not given)	none
O=C(c1ccncc1)N1CCCC(CN2CCCC2)CC1 (stereo not given)	none
CC(OC(=O)NCC1(CC(=O)O)CCCCC1)OC(=O)C(C)C (stereo not given)	none
O=C(c1ccc(-c2ccco2)cc1)N1CCOC(c2ccccc2)C1 (stereo not given)	nsP2pro primary 7.94µM | nsP2 cell sec inconclusive | NSP2 full ctr 10.3µM | Furin counter inactive | nsP2 NS23 pep inconclusive | Papain counter inactive | nsP2pro confirm 8.96µM | HCV NS3 4A cs inactive
Cc1nc2ccc(Nc3nc(-c4ccncc4)nc4ccccc34)cc2s1	none
O=C(Nc1ccc(-c2ccnc(Nc3ccc(N4CCOCC4)cc3)n2)cc1)[C@@H]1CCCN1	none
O=C(O)/C=C/c1ccc(O)c(O)c1	nsP2pro primary inconclusive | nsP2 cell sec inactive | NSP2 full ctr inactive | Furin counter inactive | nsP2 NS23 pep inactive | Papain counter inactive | nsP2pro confirm inactive | HCV NS3 4A cs inconclusive
Fc1ccccc1CNCc1ccc(-c2ccnc3[nH]ccc23)cc1	none
CC(C)N(C(=O)c1ccccc1-c1ccc(CS(C)(=O)=O)cn1)C(C)C	none
O=S(=O)(Nc1ccccc1)c1ccc(NCc2cccc(Cl)c2O)cc1	none
CCc1ccc(NCc2cccn2-c2nnc(N3CCCCCC3)s2)cc1	nsP2pro primary inconclusive | nsP2 cell sec inconclusive
O=C(Nc1ccc2ccccc2c1)Nc1cccc(-c2ccncc2)n1	none
O=C(/C=C/c1cccnc1)NCCCCC1CCN(C(=O)c2ccccc2)CC1	nsP2pro primary inconclusive | nsP2 cell sec inactive | NSP2 full ctr inactive | Furin counter inactive | nsP2 NS23 pep inactive | Papain counter inactive | nsP2pro confirm inactive | HCV NS3 4A cs inactive
O=C(Nc1ccccc1)NC1CCCN(c2ccc3nnc(-c4ccccc4)n3n2)C1 (stereo not given)	none
NCCc1c[nH]c2ccccc12	none
CCOC(=O)OCC/C(SC(=O)OCC)=C(\C)N(C=O)Cc1cnc(C)nc1N	none
COc1cc(N2CCC(O)CC2)ccc1Nc1nc(Nc2ccccc2S(=O)(=O)C(C)C)c2[nH]cnc2n1	none
COc1ccc(-c2nc3cc(C(=O)NCC(C)C)ccc3o2)cn1	none
O=C(Nc1cccc(C(F)(F)F)c1)Nc1nnc(-c2ccncc2)s1	none
CC(C)CC1(C(=O)OCc2ccc(O[C@@H]3O[C@H](CO)[C@@H](O)[C@H](O)[C@H]3O)cc2)CC(=O)OC(C(=O)O)CC(=O)OCC2OC(O1)C(OC(=O)/C=C/c1ccc(O)cc1)C(O)C2O (stereo not given in full)	none
COc1ccc(NC(=O)c2c(NC(=O)c3ccncc3)sc3c2CCC(C(C)(C)C)C3)cc1 (stereo not given)	none
Cc1cc(C)nc(NC(=S)N2CCN(c3cccc([N+](=O)[O-])c3)CC2)c1	none
Cc1ccc(C)c(NC(=O)Cn2c(=O)ccc3cc(S(=O)(=O)N4CCCC4)ccc32)c1	none
COc1cc(C2Oc3c(OC)cc(CCCO)cc3C2CO)ccc1O (stereo not given)	none
C[N+](C)(C)CC(O)CC(=O)O (stereo not given)	none
